Drawing on PubChem BioAssay AID1159606 (Sanford-Burnham Center for Chemical Genomics, 2016), this text covers inhibition for 55 molecules.

Usually inhibition stands for the drop in the measured response relative to a control, in per cent.

Each structure is given as a SMILES string. Hit rate of the full screen: of about 360,000 compounds, about 7,300 (2%) were called active. Rule as the data show it: active = inhibition above about 50%; inactive = the rest. Many of the other results were omitted from the sample, so actives are more common in it than they were.

The test is described as follows: blockers of TWEAK-induced Fn14 reporter activity – luciferase reporter cells, uHTS, primary screen (AID 1159606). Particulars: TWEAK-stimulated Fn14 reporter cells, luciferase luminescence, 8 h; at 10 µM; hits give high values. A general note: Reporter assays use an easily measured gene product as a stand-in for the process of interest.
For the molecule `O=C(/C=C/[C@H]1O[C@@H](n2cnc3c(NC(=O)c4ccccc4)ncnc32)[C@H](O)[C@@H]1O)NCc1ccccc1`, the inhibition was -7.74% (inactive).

On to `Cc1cccc(NC(=S)NCCc2ccc(F)cc2)c1C`, for which the inhibition is 3.93% (inactive).

Turning to `CN(C)/C=C/c1c(C#N)c(=O)ncn1Cc1ccccc1`, the inhibition was 1.93% (inactive).

Regarding `Cc1ccc(C(=O)O/N=C(\N)c2ccccn2)cc1Cl`, the inhibition was 92.3% (active).

Regarding `Cc1ccc(-n2c(-c3ccc(Cl)cc3)n[nH]c2=S)cc1`, the inhibition was 104% (active).

Turning to `Cc1ccc(C)c(N2CCN(C(=O)CCCn3c(=O)c4cccn4c4cccnc43)CC2)c1`, the inhibition is -17.6% (inactive).

Turning to `CC1Cc2ccccc2N1S(=O)(=O)c1c(N)n(C)c(=O)n(C)c1=O` (stereo not given), the inhibition is -4.11% (inactive).

Regarding `O=C(NCC(=O)N1CCN(c2ccccc2O)CC1)c1ccc2ccccc2c1`, the inhibition was -22.9% (inactive).

As to `COc1ccc(C(c2nnnn2C2CCCC2)N2CCN(C/C=C/c3ccccc3)CC2)cc1` (stereo not given), the inhibition is -2.02% (inactive).

`Cc1ccc2nc(-c3ccc(Br)cc3)cn2c1`: the inhibition is 98.8% (active).

`Cc1ccc(S(=O)(=O)N2[C@@H](c3cccc4ccccc34)C(C(=O)O)=C[C@H]2C(C)(C)C)cc1`: the inhibition was 14.3% (inactive).

For `O=C(NC1=CC(=O)c2ccccc2C1=O)c1ccccc1`, the inhibition is 67.5% (active).

Consider `Cn1nccc1C(=O)NC1CCCc2c1cnn2-c1ccc(F)cc1F` (stereo not given), for which the inhibition was 18.5% (inactive).

As for `O=C(NCc1cccnc1)c1cc(C2CCCN(C(=O)CCCc3ccccc3)C2)on1` (stereo not given), the inhibition is 0.68% (inactive).

For `COCCCn1c(-c2cccs2)nc2nc3ccccc3nc21`, the inhibition is 34.3% (inactive).

Consider `O=C(CCl)NNc1cccc(Cl)n1`, for which the inhibition was -23.4% (inactive).

For the molecule `CC(C)(C)C1CCC(=O)N2CCC[C@]2(c2ccccc2)C1` (stereo not given in full), the inhibition was -2.82% (inactive).

Turning to `CCOc1ccccc1Oc1cn[nH]c1-c1ccc(OC)cc1O`, the inhibition was 33.5% (inactive).

Regarding `O=C(OCC(=O)N1CCCC1)c1ccco1`, the inhibition was 70.7% (active).

Consider `CC(=O)c1cccc(NC(=O)C2CCN(C(=O)c3ccccc3Cl)CC2)c1`, for which the inhibition was -5.45% (inactive).

`c1ccc(Cc2c(-c3ccco3)nc3c4ccccc4ccn23)cc1`: the inhibition is 57.8% (active).

As to `O=C(C(c1ccccc1)c1ccccc1)N1CCN(CC(O)COc2ccccc2)CC1` (stereo not given), the inhibition was 3.97% (inactive).

As for `COCC1CCCCN1C(=O)c1cc(COc2ccc(C)c(C)c2)on1` (stereo not given), the inhibition was -33.8% (inactive).

On to `O=C(Nc1ccccc1C(=O)N1CCOCC1)c1ccc(CSc2ccccc2)cc1`, for which the inhibition is -16.9% (inactive).

In the case of `CSc1ncccc1C(=O)Nc1nc2ccc(F)cc2s1`, the inhibition was 76.2% (active).

For the molecule `Cc1cccc(C)c1NC(=O)CCS(=O)(=O)c1cccc2nsnc12`, the inhibition is -23.2% (inactive).

Regarding `CN(C)C(=O)c1cccc(-c2cnc3sc(NCc4ccc5c(c4)OCO5)nn23)c1`, the inhibition is 81.9% (active).

Consider `Cc1cccc(CN2CCN(C3CN(Cc4cn(Cc5cc(C)cc(C)c5)nn4)S(=O)(=O)C3)CC2)c1` (stereo not given), for which the inhibition was 12.5% (inactive).

As to `OC(c1ccccc1)c1nc(-c2cnc3ccccc3c2)cs1` (stereo not given), the inhibition was 12.8% (inactive).

Consider `O=[N+]([O-])c1ccc(F)cc1Oc1nc(-c2cccnc2)nc2ccccc12`, for which the inhibition was 55.1% (active).

On to `CCOCCCN(C)C1CCN(C(=O)c2oc3ccccc3c2NC(=O)COc2cccc(C)c2)CC1`, for which the inhibition was -4.99% (inactive).

Consider `COc1ccc2c(c1)c(=Cc1ccc(N(C)C)cc1)c1cc(-c3ccccc3)[n+](C)n12`, for which the inhibition was 100% (active).

On to `N#Cc1ccc(-c2nc3c(Cl)cc(C(F)(F)F)cn3c2Cc2ccccc2C(F)(F)F)cc1`, for which the inhibition was -2.71% (inactive).

Turning to `Cc1ccc(N(Cc2cc(=O)[nH]c3ccccc23)C(=O)CCl)cc1`, the inhibition was 52.1% (active).

Regarding `COC(=O)c1ccc2c(c1)S(=O)(=O)NC2C` (stereo not given), the inhibition is -6.18% (inactive).

For the molecule `Cc1csc(=O)n1CCC(=O)OCC(=O)Nc1ccc(N2CCOCC2)cc1`, the inhibition is -8.76% (inactive).

`COC(=O)[C@]12CCCCC=C1N(Cc1ccco1)C(=O)[C@H](CC(=O)NCC1CCCCC1)C2`: the inhibition is -2.8% (inactive).

Consider `COc1ccc(C(=O)OCC(=O)Nc2cccc(C(C)=O)c2)cc1OC`, for which the inhibition was 11.4% (inactive).

Turning to `CC1(C(=O)NCc2cccc3ccccc23)CCN1Cc1ccc(-c2ccccc2)o1` (stereo not given), the inhibition was 7.77% (inactive).

For the molecule `Nc1nc(SCC(=O)Nc2cc(C(F)(F)F)ccc2Cl)[nH]c(=O)c1NC(=O)c1ccco1`, the inhibition is 10% (inactive).

Turning to `CC(C)[C@H](NC(=O)c1ccccc1F)C(=O)Nc1cccc(S(=O)(=O)N2CCOCC2)c1`, the inhibition was 12.8% (inactive).

On to `O=C(Nc1ccccc1)N1CCN(C2c3ccccc3-c3ccccc32)CC1`, for which the inhibition is -2.27% (inactive).

For `COc1cccc2c(C)c(C(=O)O)[nH]c12`, the inhibition was 74.4% (active).

Take `Cc1ccc2occ(/C=N/NC(=O)c3ccccc3C)c(=O)c2c1`: the inhibition was 70.5% (active).

On to `CN(Cc1cccc2ncccc12)C(=O)CC1C(=O)NCCN1Cc1ccc(F)cc1` (stereo not given), for which the inhibition was -1.61% (inactive).

In the case of `O=C(c1ccc(F)cc1)N1CCC(n2nnc3ccccc32)CC1`, the inhibition is -5.58% (inactive).

Turning to `COc1ccc(C(=NN)c2ccc(OC)cc2)cc1`, the inhibition is -20.6% (inactive).

`Cc1ccc(Cl)cc1N1CCN(C(=O)c2cccc3c(=O)c(C)c(-c4ccccc4)oc23)CC1`: the inhibition was 40.6% (inactive).

Regarding `C=CC1=C(C(=O)O)N2C(=O)[C@@H](NC(=O)/C(=N\OCC(=O)O)c3csc(N)n3)[C@H]2SC1`, the inhibition is 14.2% (inactive).

With `C=CCSc1nc2c(c(=O)[nH]1)C(C(C)C)C(C#N)=C(N)O2` (stereo not given), the inhibition is -24.9% (inactive).

Turning to `CCOC(=O)c1c(NC(=S)NC(=O)/C=C/c2cccs2)sc(C)c1C`, the inhibition is 20.2% (inactive).

Consider `CC(=O)c1cccc(-c2cnc3c(NC=O)cc(-c4cccc(C(=O)N(C)C)c4)cn23)c1`, for which the inhibition is 6.56% (inactive).

As for `CCc1cccc(CC)c1NC(=S)NCc1ccc2[nH]c(C)cc2c1`, the inhibition was 12.3% (inactive).

As for `CCOc1ccccc1/C=N/Nc1nc2ccccc2o1`, the inhibition was 15.2% (inactive).

Consider `O=C(Nc1cccc(S(=O)(=O)N2CCCC2)c1)c1cncc(Br)c1`, for which the inhibition was 13.2% (inactive).
